Experimental data taken from PubChem BioAssay (NCI).
About 79,000 compounds went through this panel and 15% of them were active in at least one assay; those are over-represented in the sample as a whole. Unmarked numbers belong to inactive results. The source made the active and inactive calls. Rule as the data show it: active = growth inhibition above about 70%; inactive = the rest.

Tests used:
[1] = NCI Yeast Anticancer Drug Screen. Data for the rad50 strain (AID 155);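 also: 0% = growth of vehicle-only cultures of the same strain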; conditions: S. cerevisiae rad50 strain growth inhibition, active compounds read high
Outline: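 Relative growth inhibition (compound vs vehicle) was measured in yeast with a defined repair-gene alteration.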

[2] = NCI Yeast Anticancer Drug Screen. Data for the mec2-1 strain (AID 157); conditions: S. cerevisiae mec2-1 strain, active compounds read high
Outline: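 Test agents were screened against the mec2-1 yeast strain, with defined DNA repair or cell cycle alteration. Growth was scored as inhibition against vehicle-only controls.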

[3] = NCI Yeast Anticancer Drug Screen. Data for the sgs1 mgt1 strain (AID 161);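 also: 0% = growth of cultures given vehicle only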; conditions: S. cerevisiae sgs1 mgt1 strain, active compounds read high
Outline: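 Inhibition of yeast growth, normalised to vehicle-treated controls, is reported for a strain bearing genetic alterations in DNA damage repair.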

[4] = NCI Yeast Anticancer Drug Screen. Data for the cln2 rad14 strain (AID 165);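 also: 0% = growth equal to vehicle treated cultures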; conditions: S. cerevisiae cln2 rad14 strain, active compounds read high
Outline: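 Growth of compound-exposed yeast (cln2 rad14 genotype) measured and expressed as inhibition relative to vehicle.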

[5] = NCI Yeast Anticancer Drug Screen. Data for the bub3 strain (AID 167); conditions: S. cerevisiae bub3 mutant strain, active compounds read high
Outline: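 Screening used yeast with an engineered genetic alteration affecting cell cycle control. Compound-exposed cultures were compared with vehicle cultures, and reduced growth was taken as inhibition.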

[6] = NCI Yeast Anticancer Drug Screen. Data for the mlh1 rad18 strain (AID 175); conditions: S. cerevisiae mlh1 rad18 strain growth inhibition, active compounds read high
Outline: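 In this whole-cell yeast screen, a strain with altered DNA damage repair is challenged with compound, and its growth is measured against matched vehicle-treated controls.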

[7] = at 5.0 µM (retest, dose inferred, filed as 0.5)
[8] = at 50.0 µM (retest, dose inferred, filed as 5.0)

| Compound | growth inhibition [1, 7] | growth inhibition [1, 8] | growth inhibition ([1]; at 50.0 µM) | growth inhibition [2, 7] | growth inhibition [2, 8] | growth inhibition ([2]; at 50.0 µM) | growth inhibition [3, 7] | growth inhibition [3, 8] | growth inhibition ([3]; at 50.0 µM) | growth inhibition [4, 7] | growth inhibition [4, 8] | growth inhibition ([4]; at 50.0 µM) | growth inhibition [5, 7] | growth inhibition [5, 8] | growth inhibition ([5]; at 50.0 µM) | growth inhibition [6, 7] | growth inhibition [6, 8] | growth inhibition ([6]; at 50.0 µM) |
| --- | --- | --- | --- | --- | --- | --- | --- | --- | --- | --- | --- | --- | --- | --- | --- | --- | --- | --- |
| C[CH2][Sn]([CH2]C)([O]C(=O)c1cccc(OC)c1)[O][Sn]([CH2]C)([CH2]C)[O]C(=O)c1cccc(OC)c1 | 31% | 69% | 59.5% | 30% | 79% (active) | 39.2% | 36% | 76% (active) | 37.5% | 30% | 58% | 40.8% | 30% | 86% (active) | 37.5% | 40% | 74% (active) | 56.5% |
| N#C/C=C(\c1ccccc1)c1c[nH]c2ccccc12 | -144% | 97% (active) | 97.5% (active) | -46% | 99% (active) | 98.1% (active) | -62% | 98% (active) | 98.7% (active) | -58% | 98% (active) | 95.8% (active) | -63% | 97% (active) | 97% (active) | -120% | 98% (active) | 98.2% (active) |
| CC(=O)N(c1ccccc1)c1nc2ccccc2s1 | -8% | 1% | -41.2% | -4% | -4% | -22.9% | -6% | -4% | -22.6% | -2% | -6% | -42.6% | 30% | 59% | 75.7% (active) | -25% | -51% | -30.3% |
| CCCCCCCCCCCCCCCCCCn1[se]c2ccccc2c1=O | 7% | 7% | 69.3% | 16% | 16% | 45.4% | 17% | 17% | 83.8% (active) | 15% | 15% | 59.1% | 0% | 0% | 76.5% (active) | -1% | -1% | 33.5% |
| O=C(Nc1ccc(C(=O)c2ccccc2)cc1)Nc1ccc(Cl)c(Cl)c1 | 23% | 96% (active) | 92.5% (active) | 9% | 97% (active) | 95.2% (active) | 23% | 97% (active) | 94.8% (active) | 30% | 91% (active) | 94.5% (active) | 31% | 98% (active) | 96.1% (active) | 38% | 97% (active) | 94.7% (active) |
| CCOc1c(N=Nc2ccccc2OC)c(C)nn1C(N)=S | 6% | 24% | 8.85% | -10% | 21% | 3.9% | -5% | 41% | 9.1% | -2% | 3% | -20.6% | 1% | 14% | 22.9% | -4% | 21% | 29.9% |
| COc1cc(N=Nc2cccc(S(N)(=O)=O)c2)c2ccccc2c1N | -6% | 98% (active) | 95.3% (active) | -2% | 99% (active) | 97.7% (active) | 2% | 99% (active) | 97.4% (active) | 34% | 98% (active) | 95.5% (active) | -5% | 99% (active) | 94.4% (active) | 5% | 98% (active) | 95.8% (active) |
| O=C(NCCCCCNC(=O)C12CC3CC(CC(C3)C1)C2)C12CC3CC(CC(C3)C1)C2 | 8% | 7% | 5.9% | 5% | -8% | 27.8% | 7% | 7% | -5.15% | -1% | -2% | 40.2% | 4% | 0% | 1.75% | 3% | 12% | 4.15% |
| S=C(N/N=C/c1ccccn1)Nc1ccccn1 | -1% | 99% (active) | 90.8% (active) | -2% | 99% (active) | 92.9% (active) | 3% | 99% (active) | 91.5% (active) | -15% | 98% (active) | 88.5% (active) | -2% | 98% (active) | 90.9% (active) | -3% | 96% (active) | 90.1% (active) |
